The list is not random: actives were taken first. Their share in the collection is about 2.4%.
POLI inh: inhibitors of human DNA polymerase iota. 1% of 390,000 active. Pol iota fluorescent replication assay, 10 min. AID 588590. Q9UNA4. Potency, µM (highest dose often 115 µM), without a hit: at the highest dose activity, negative = inhibition, hits mostly inhibitors
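Pol iota at 10 nM preincubated 15 min with compounds at room temperature; reaction started with fluorescent substrate, 50 nM final. Fluorescence read kinetically at 0 and 10 min; buffer-only wells as negative control.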
POLK inh: inhibitors of human DNA polymerase kappa. AID 588579. Q9UBT6. 0.53% of 400,000 active. purified Pol kappa, fluorescent DNA synthesis assay, 10 min. Potency, µM (series often up to 107 µM), inactives show at the highest dose activity, negative = inhibition, most hits filed as inhibitors; further: on the % scale 0 is the no-effect control and ±100 the full control effect
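Enzyme at 10 nM met test compounds for 15 min at room temperature. Substrate addition (50 nM final) began the reaction, which was monitored by fluorescence at 0 and 10 min.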
POLH inh: inhibitors of human DNA polymerase eta; Potency, µM (top dose mostly 114 µM), for inactives: at the top dose activity change, negative = inhibition, actives largely listed as inhibitors; Q9Y253; 1.2% of 390,000 active; recombinant Pol eta, fluorescent DNA replication assay; further: on the % scale 0 is the no-effect control and ±100 the full control effect
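Fluorescent replication assay: 50 nM final substrate added after a 15 min room-temperature compound preincubation with 10 nM enzyme. Signal taken at 0 min and again at 10 min.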
L3MBTL1 block: L3MBTL1 (human) inhibition. AlphaScreen L3MBTL1–H3K9me1 peptide binding. Potency, µM (doses to about 57.1 µM), for the others: top-dose activity, negative = inhibition, most hits filed as inhibitors. 0.66% of 230,000 active; further: on the % scale 0 is the no-effect control and ±100 the full control effect; nearly all actives have a fitted effect of over 60% in size
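First, the protein-peptide complex forms for 30 min at room temperature (L3MBTL1 50 nM, biotinylated H3K9me1 peptide 75 nM). Next, compounds are pin-transferred and incubated 30 min. Finally, AlphaScreen beads are added and read after 30 min.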
POLB inh: blocks human DNA polymerase beta activity; P06746; Pol beta primer extension/strand displacement, fluorescence kinetic; Potency, µM (highest dose often 114 µM), inactives show top-dose activity change, negative = inhibition, actives largely listed as inhibitors; 1.3% of 340,000 active; further: on the % scale 0 is the no-effect control and ±100 the full control effect
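Values derive from four-parameter Hill fits of normalized kinetic data: reads at 0 and 10 min following addition of 50 nM substrate to 10 nM Pol beta preincubated 15 min with compound.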
* marks the source's active call; other numbers are inactive results; [ ] = remark or other dose. The call rests on the fitted dose curve; in most records, active means well fitted curve in the direction sought with a large enough effect; inconclusive means small, poorly fitted or top-dose-only effect, or another doubt; inactive means no such curve, though single readings can be large; an effect the other way counts as inactive or inconclusive. Potency means the concentration at half of the fitted maximal effect.

What do the screens show for `COc1ccccc1C(=O)Nc1ccc2c(c1)C(=O)NC2=O`?
POLI inh: 12%; POLK inh: -16%; POLH inh: -13%; L3MBTL1 block: 5%; POLB inh: 56µM*

What do the screens show for `C=CC[C@H](c1ccc(F)cc1)N(CC(C)C)S(=O)(=O)C=C`?
POLI inh: 21%; POLK inh: -23%

What do the screens show for `O=C1Nc2ccccc2Oc2cc(Oc3cccc(Cl)c3)ccc21`?
POLI inh: 13%; POLK inh: -5%; POLH inh: -16%; POLB inh: 4%

Results for CN1CCN(c2ncc3nc(-c4ccc(Cl)cc4)c(=O)n(C)c3n2)CC1 ?
POLK inh: 1%[60.1 µM]

How did CN(CC(=O)Nc1ccccc1Cl)C(=O)COC(=O)c1ccc([N+](=O)[O-])s1 do in these assays?
POLI inh: inconclusive; POLK inh: -13%; POLH inh: 79µM*; L3MBTL1 block: inconclusive

What do the screens show for `CN(C)CCNC(=O)c1ccc2c(c1)NC(=O)C(CS(=O)(=O)Cc1cccc(Br)c1)N2` (configuration not stated)?
POLI inh: -1%; POLK inh: -5%[60.1 µM]; POLH inh: -25%; POLB inh: -18%

How did NC(=O)COC(=O)c1cc(-c2ccco2)nc2ccccc12 do in these assays?
POLI inh: inconclusive; POLK inh: inconclusive; POLH inh: 45µM*; L3MBTL1 block: -3%; POLB inh: inconclusive

How did CCC[C@H](NC(=O)[C@H](Cc1ccc(O[S+](=O)([O-])O)cc1)NC(=O)OC(C)(C)C)C(=O)NCC(=O)N[C@@H](Cc1c[nH]c2ccccc12)C(=O)N[C@@H](CCC)C(=O)N[C@@H](CC(=O)OCCc1ccccc1)C(=O)O do in these assays?
POLK inh: 7%[60.1 µM]

What do the screens show for `CC(=O)c1cccc(CN2CCCC(C(=O)Nc3ccc(-c4ccco4)cc3)C2)c1` (configuration not stated)?
POLI inh: 45µM*; POLK inh: -6%; POLH inh: inconclusive; POLB inh: -2%

Results for COc1ccc2cc(C#N)c(SCC(=O)OCc3ccccc3)nc2c1 ?
POLI inh: -23%; POLK inh: -11%

Results for CC(C)C1=CC2=CCC3[C@@](C)(CCC[C@@]3(C)C(=O)O)C2CC1 (some centres not stated) ?
POLK inh: -9%[60.1 µM]

How did CC(=O)Nc1ccc(S(=O)(=O)NCCSCc2ccco2)cc1 do in these assays?
POLI inh: inconclusive; POLK inh: inconclusive; POLH inh: inconclusive; L3MBTL1 block: -9%; POLB inh: 19%

Results for CN(C)c1ccc(/C=C/C=C2/SC(=S)N(c3ccccc3)C2=O)cc1 ?
POLI inh: inconclusive; POLK inh: -4%; POLH inh: 0%; L3MBTL1 block: 4.5µM*; POLB inh: 37%

How did Cc1ccc(C)c(NC(=O)NNC(=O)c2cc3ccccc3cc2O)c1 do in these assays?
POLI inh: 35µM*; POLK inh: inconclusive; POLH inh: inconclusive; POLB inh: 35µM*

Results for COc1ccc(Br)cc1CNc1ccc2[nH]c(=O)[nH]c2c1 ?
POLI inh: 9%; POLK inh: -4%; POLH inh: -24%; L3MBTL1 block: -14%[11.4 µM]; POLB inh: 37%

How did O=C(Nc1ccc(-c2ccco2)cc1)C1CCCN(Cc2ccc(CO)o2)C1 (configuration not stated) do in these assays?
POLI inh: inconclusive; POLK inh: -14%; POLH inh: -29%; POLB inh: 18%

Results for Cc1nn(-c2ccccc2)c(NC(=O)NS(=O)(=O)c2ccc(Cl)cc2)c1C#N ?
POLK inh: 16%[60.1 µM]

What do the screens show for `CC(=O)NC(c1ccc(C)cc1)c1cc([N+](=O)[O-])c2cccnc2c1O` (configuration not stated)?
POLI inh: 109%; POLK inh: -16%; POLH inh: -6%; L3MBTL1 block: 5µM*; POLB inh: 5%

What do the screens show for `Cc1ccc(-c2nnn(CC(=O)Nc3ccc(S(=O)(=O)N4CCC(C)CC4)cc3)n2)cc1`?
POLI inh: inconclusive; POLK inh: -40%; POLH inh: inconclusive; L3MBTL1 block: 34%; POLB inh: 35µM*

How did COc1ccc2nc(C)cc(SCC(=O)NNC(=O)COc3ccc(C)cc3)c2c1 do in these assays?
POLI inh: 19%; POLK inh: -5%; POLH inh: -5%; L3MBTL1 block: -6%; POLB inh: inconclusive

Results for O=C1/C(=C/c2ccncc2)CCc2ccccc21 ?
POLI inh: -12%; POLK inh: 6%; POLH inh: 79µM*; POLB inh: 0%

Results for O=C(Cn1cc(COc2cc(F)cc(F)c2)nn1)c1ccc(O)cc1 ?
POLI inh: 8%; POLK inh: 0%; POLH inh: -11%

How did COc1ccc(-c2csc(Nc3ccc(S(=O)(=O)Nc4cc(OC)nc(OC)n4)cc3)n2)cc1 do in these assays?
POLI inh: -12%; POLK inh: -9%; POLH inh: 89µM*; L3MBTL1 block: -11%; POLB inh: 5%

Results for O=C(Nc1ccc2oc(-c3cc(Br)ccc3Cl)nc2c1)c1cc2ccccc2o1 ?
POLI inh: 53%; POLK inh: -3%; POLH inh: inconclusive; POLB inh: 2.8µM*

How did Nc1ccc2c(O)cc(S(=O)(=O)O)cc2c1 do in these assays?
POLI inh: 8.9µM*; POLK inh: 14µM*; POLH inh: 5.6µM*

How did Cc1ccc(-c2csc3ncnc(OCC(=O)NC(=O)NCc4ccco4)c23)cc1 do in these assays?
POLI inh: inconclusive; POLK inh: -32%; POLH inh: 79µM*; L3MBTL1 block: inconclusive; POLB inh: 40µM*

How did COc1cc(N=c2ssnc2Cl)c(OC)cc1Cl do in these assays?
POLI inh: 20µM*; POLK inh: 9%; POLH inh: -15%; L3MBTL1 block: -10%; POLB inh: 25%

What do the screens show for `COc1ccc(CN(CCCn2cnc3c(OC)ncnc32)CCCn2cnc3c(OC)ncnc32)cc1`?
POLH inh: -2%

Results for C[C@H](NC(=O)C1CCN(S(=O)(=O)c2ccccc2)CC1)C(=O)NCc1ccncc1 ?
POLH inh: -6%

Results for CCOc1ccccc1-n1nnc(-c2nsc(NC(=O)c3ccc(C)cc3)n2)c1C ?
POLI inh: 9%; POLK inh: 6%; POLH inh: -12%; POLB inh: -7%

High-throughput results as filed in PubChem BioAssay.
